# Results as given in PubChem BioAssay.
# Inconclusive results are not listed. The source made the active and inactive calls. Unless noted, cut-off not given; nearly all actives show AC50 up to about 26 µM.
# Tests used:
# [1] = viability loss in pontine glioma line – cell-based, SU-DIPG-XXV, MIPE5.0, CellTiter-Glo, qHTS, dose response (AID 1347065); settings: CellTiter-Glo ATP luminescence;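 further: cells exposed to compound for 48 hours before ATP readout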
# [2] = JHH-DIPG-1 glioma cell viability, MIPE5.0 library, CellTiter-Glo luminescence, qHTS (AID 1347067); settings: JHH-DIPG-1 glioma viability, CellTiter-Glo ATP luminescence;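 further: cells exposed to compound for 48 hours before readout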
# [3] = SU-DIPG-XXV glioma cell viability, MIPE5.0 library, qHTS (AID 1347068; cut-off not given, nearly all actives have IC50 up to about 30 µM;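 on IC50: cells exposed to compound for 48 hours before viability readout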)
# [4] = LFS_MB_P medulloblastoma growth inhibition, cell-based, chromothripsis tumors, cisplatin or BGB combos (AID 1671449; in the data active means inhibition above about 80%;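 further: cells exposed for 96 hours; 0% = vehicle DMSO and 100% = killing by high DMSO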); settings: LFS_MB_P medulloblastoma cells
# [5] = HDN33 neuroblastoma growth inhibition, cell-based, chromothripsis tumors, cisplatin or BGB combos (AID 1671450; in the data active means inhibition above about 80%;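 further: cells exposed to compound for four days; 0% = vehicle DMSO and 100% = cell killing by high DMSO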); settings: HDN33 neuroblastoma cells, stronger effect = higher value
# [6] = ICB984 medulloblastoma cell growth inhibition, synergistic combos for chromothripsis tumors, cisplatin or BGB combos (AID 1671451; call rule not given here;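 further: cells exposed for 96 hours before readout; 0% = vehicle DMSO and 100% = killing by high DMSO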); settings: ICB984 medulloblastoma cells, drug combinations, stronger effect = higher value
# [7] = LFS_MB_1R medulloblastoma cell growth inhibition, synergistic combos for chromothripsis tumors, cisplatin or BGB combos (AID 1671452; in the data active means inhibition above about 80%;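 further: cells exposed for 96 hours before readout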); settings: LFS_MB_1R medulloblastoma cells, stronger effect = higher value
# [8] = HTB85 osteosarcoma cell growth inhibition, synergistic combos for chromothripsis tumors, BGB or cisplatin IC20 combos (AID 1671453; in the data active means inhibition above about 80%;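 further: cells exposed for 96 hours before readout; 0% = vehicle DMSO and 100% = high DMSO killing control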); settings: HTB85 osteosarcoma cells, drug combinations, stronger effect = higher value
# [9] = CRL2098 osteosarcoma cell growth inhibition, synergistic combos for chromothripsis tumors, BGB or cisplatin IC20 combos (AID 1671454; in the data active means inhibition above about 80%;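 further: cells exposed for 96 h before readout; 0% = vehicle DMSO and 100% = killing by high DMSO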); settings: CRL2098 osteosarcoma cells, drug combinations, stronger effect = higher value
# [10] = HD-MB03 medulloblastoma cell growth inhibition, synergistic combos for chromothripsis tumors, BGB or cisplatin IC20 combos (AID 1671455; in the data active means inhibition above about 83%;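 further: 0% = vehicle DMSO and 100% = high DMSO as cytotoxic control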); settings: HD-MB03 medulloblastoma cells, stronger effect = higher value
# [11] = UWB1.289 ovarian carcinoma cell growth inhibition, synergistic combos for chromothripsis tumors, BGB or cisplatin combos (AID 1671456; in the data active means inhibition above about 80%;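 further: cells exposed to compound for four days; 0% = vehicle DMSO and 100% = killing by high DMSO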); settings: UWB1.289 ovarian carcinoma cells, stronger effect = higher value
# [12] = LFS_MB_2R medulloblastoma cell growth inhibition, synergistic combos for chromothripsis tumors, cisplatin combos (AID 1671457; in the data active means inhibition above about 80%;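 further: cells exposed to compound for four days before readout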); settings: LFS_MB_2R medulloblastoma cells, stronger effect = higher value
# [13] = MDA-MB-436 breast carcinoma cell growth inhibition, synergistic combos for chromothripsis tumors, BGB or cisplatin combos (AID 1671458; call rule not given here;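 further: cells exposed for 96 hours; 0% = vehicle DMSO and 100% = killing by high DMSO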); settings: MDA-MB-436 breast carcinoma growth inhibition, drug combinations, stronger effect = higher value
# [14] = UWB1.289_BRCA1 ovarian cancer growth, cell-based, BGB or cisplatin combinations (AID 1671459; in the data active means inhibition above about 80%); settings: UWB1.289 BRCA1 ovarian carcinoma, drug combinations, stronger effect = higher value
# [15] = human astrocyte viability loss, single and combined drugs, cytotoxicity control for chromothriptic childhood tumor combination screen, cell-based, BGB or cisplatin IC20 combos (AID 1671460; in the data active means inhibition above about 80%;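 further: cells exposed to compounds for 96 hours before viability readout; 0% = vehicle and 100% = killing control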); settings: Human astrocytes, drug combinations, stronger effect = higher value
# [16] = growth inhibition of BT084 medulloblastoma cells, cell-based, ICGC_MB145, cisplatin and BGB IC40 combos (AID 1671461; in the data active means inhibition above about 80%;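 further: cells exposed to drugs for 96 hours; 0% = vehicle DMSO and 100% = high DMSO full killing control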); settings: drug combinations, stronger effect = higher value
# [17] = growth inhibition of RCMB18 medulloblastoma cells, cell-based, cisplatin and BGB IC40 combos (AID 1671462; in the data active means inhibition above about 80%;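 further: cells exposed to compound for four days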); settings: stronger effect = higher value
# [18] = growth inhibition of CRL1545 osteosarcoma cells, cell-based, cisplatin and BGB IC20 combos (AID 1671464; in the data active means inhibition above about 80%;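 further: cells exposed to compound for 96 hours before readout; 0% = vehicle DMSO and 100% = high DMSO killing control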); settings: stronger effect = higher value
# [19] = measured here: combination with BGB IC40, at 0.05 µM
# [20] = measured here: with BGB IC20 combination, at 0.5 µM
# [21] = measured here: with cisplatin IC20 combination, at 0.5 µM
# [22] = measured here: combination with cisplatin, at 0.5 µM
# [23] = measured here: combination with cisplatin, at 5 µM
compound,measurement,setting,value
CN1CC[C@@H](c2c(O)cc(O)c3c(=O)cc(-c4ccc(C(F)(F)F)cc4Cl)oc23)[C@@H]1CO,AC50,[1],23.5 µM (active)
same,outcome,[2],inactive
Nc1nccc(-c2c(-c3ccc(F)cc3)ncn2C2CCN(Cc3ccon3)CC2)n1,outcome,[1],inactive
same,outcome,[2],inactive
same,outcome,[3],inactive
Cc1cccc(-c2[nH]c(CNc3ccccc3F)nc2-c2ccc3ncnn3c2)n1,outcome,[1],inactive
same,outcome,[3],inactive
C=CC(=O)Nc1ccc(F)c(-c2ncnc3[nH]cc(C(=O)OCC)c23)c1,AC50,[1],18.6 µM (active)
same,AC50,[2],18.6 µM (active)
COc1ccc(CNC(=O)c2cc(-c3cncc(Cl)c3)cnc2-c2ccccn2)nc1OC,outcome,[1],inactive
same,outcome,[2],inactive
same,outcome,[3],inactive
C[C@@H]1CC2C3C[C@H](F)C4=CC(=O)C=C[C@]4(C)[C@@]3(F)[C@@H](O)C[C@]2(C)[C@@]1(OC(=O)c1ccco1)C(=O)SCF (some centres undefined),AC50,[1],20.9 µM (active)
same,outcome,[3],inactive
CCc1cc2c(cc1N1CCC(N3CCOCC3)CC1)C(C)(C)c1[nH]c3cc(C#N)ccc3c1C2=O,AC50,[1],2.04 µM (active)
same,outcome,[3],inactive
O=C1Nc2nc(-c3c(O)cccc3OCC3CC3)cc([C@@H]3CCCNC3)c2CO1,AC50,[1],18.6 µM (active)
same,AC50,[2],26.3 µM (active)
same,IC50,[3],13.2 µM (active)
CNC(=O)Cn1cc(-c2ccc3c(c2)C(F)CC32NC(=O)N(CC(=O)N(Cc3ccc(F)cc3)C(C)C(F)(F)F)C2=O)cn1 (centres undefined),outcome,[1],inactive
same,outcome,[2],inactive
same,outcome,[3],inactive
CCOCOC[C@H](C[C@H](C)C(=O)NO)NC(=O)c1ccc(Oc2ccccc2)cc1,outcome,[1],inactive
same,outcome,[2],inactive
same,outcome,[3],inactive
CCCN(CCC)C(=O)C1=Cc2ccc(-c3ccc(C(=O)N4CCCC4)cc3)cc2N=C(N)C1,AC50,[1],20.9 µM (active)
same,AC50,[2],23.5 µM (active)
same,outcome,[3],inactive
C[C@]12CCCN1CC1=NNC(=O)c3cc(F)cc4[nH]c2c1c34,AC50,[1],18.6 µM (active)
same,outcome,[2],inactive
same,outcome,[3],inactive
same,inhibition,"[4]; at 0.5 µM, stronger effect = higher value",-13.4% (inactive)
same,inhibition,"[4]; measured here: combination with BGB IC20, at 0.005 µM",-16.8%
same,inhibition,"[4]; measured here: combination with BGB IC40, at 0.005 µM",-28.9%
same,inhibition,[4]; [19],-3.06%
same,inhibition,"[4]; measured here: combination with cisplatin, at 0.5 µM, stronger effect = higher value",-13.1%
same,inhibition,"[4]; measured here: combination with cisplatin, at 5 µM, stronger effect = higher value",-44.5%
same,inhibition,"[5]; BGB combo, at 5 µM",6.78%
same,inhibition,[5]; at 0.5 µM,9.23% (inactive)
same,inhibition,"[5]; cisplatin combo, at 5 µM",35.8%
same,inhibition,[5]; [20],6.38%
same,inhibition,[5]; [21],-0.356%
same,inhibition,"[5]; single agent, at 5 µM",20.9%
same,inhibition,"[6]; BGB IC20 combo, at 0.005 µM",-2.46%
same,inhibition,"[6]; BGB IC40 combo, at 0.005 µM",-21.8%
same,inhibition,"[6]; BGB IC40 combo, at 0.05 µM",-22.5%
same,inhibition,[6]; at 0.5 µM,-38.3% (inactive)
same,inhibition,"[6]; cisplatin combo, at 0.05 µM",-27.3%
same,inhibition,"[6]; cisplatin combo, at 0.5 µM",-41.3%
same,inhibition,"[6]; cisplatin combo, at 5 µM",-0.499%
same,inhibition,"[6]; measured here: 5 uM single agent, at 5 µM",-4.83%
same,inhibition,[7]; at 0.5 µM,-20.6% (inactive)
same,inhibition,[7]; [19],7.39%
same,inhibition,[7]; [22],-14%
same,inhibition,[7]; [23],1.25%
same,inhibition,[8]; at 0.5 µM,2.64% (inactive)
same,inhibition,"[8]; measured here: with BGB IC20, at 0.5 µM",-13.5%
same,inhibition,"[8]; measured here: with BGB IC20, at 5 µM",4.08%
same,inhibition,"[8]; measured here: with cisplatin IC20, at 0.5 µM",10.2%
same,inhibition,"[8]; measured here: with cisplatin IC20, at 5 µM",21.1%
same,inhibition,"[8]; single agent, at 5 µM",23.4%
same,inhibition,[9]; at 0.5 µM,-35.2% (inactive)
same,inhibition,"[9]; measured here: combination with BGB at IC20, at 0.5 µM",1.29%
same,inhibition,"[9]; measured here: combination with cisplatin at IC20, at 0.5 µM",-26.6%
same,inhibition,[10]; at 0.5 µM,-2.5% (inactive)
same,inhibition,"[10]; measured here: combo with BGB at IC20, at 0.5 µM",-14.3%
same,inhibition,"[10]; measured here: combo with cisplatin at IC20, at 0.5 µM",6.94%
same,inhibition,[11]; at 0.5 µM,-3.02% (inactive)
same,inhibition,"[11]; measured here: inhibition with BGB combination, at 0.05 µM",-15.4%
same,inhibition,"[11]; measured here: inhibition with cisplatin combination, at 0.05 µM",-2.14%
same,inhibition,[12]; at 0.5 µM,-20.2% (inactive)
same,inhibition,[12]; [22],-18.1%
same,inhibition,[12]; [23],-24.5%
same,inhibition,[13]; at 0.5 µM,3.1% (inactive)
same,inhibition,"[13]; measured here: BGB combination, at 0.5 µM",-13.3%
same,inhibition,"[13]; measured here: BGB combination, at 5 µM",-31.4%
same,inhibition,"[13]; measured here: cisplatin combination, at 0.5 µM",5.47%
same,inhibition,"[13]; measured here: cisplatin combination, at 5 µM",22.8%
same,inhibition,"[14]; BGB combination, concentration series, at 5 µM",-3.19%
same,inhibition,[14]; at 0.5 µM,2.39% (inactive)
same,inhibition,"[14]; cisplatin combination, concentration series, at 5 µM",5.42%
same,inhibition,[15]; at 0.5 µM,14.9% (inactive)
same,inhibition,"[15]; measured here: combo with BGB IC20, at 0.5 µM",12%
same,inhibition,"[15]; measured here: combo with cisplatin IC20, at 0.5 µM",13.1%
same,inhibition,[16]; at 0.5 µM,-23% (inactive)
same,inhibition,"[16]; cisplatin combination, at 0.5 µM",-25.6%
same,inhibition,"[16]; cisplatin combination, at 5 µM",-25.6%
same,inhibition,"[16]; measured here: BGB IC40 combination 0.05 uM, at 0.05 µM",-29%
same,inhibition,"[16]; single agent, at 5 µM",-12.6%
same,inhibition,[17]; at 0.5 µM,-18.5% (inactive)
same,inhibition,"[17]; cisplatin combo, at 5 µM",3.33%
same,inhibition,"[17]; measured here: BGB IC40 combination, at 0.05 µM",-15.1%
same,inhibition,[17]; [22],-6.38%
same,inhibition,"[17]; single agent, at 5 µM",-28.1%
same,inhibition,[18]; at 0.5 µM,7.98% (inactive)
same,inhibition,[18]; [20],-8.07%
same,inhibition,[18]; [21],16%
same,inhibition,"[18]; single agent, at 0.05 µM",13.9%
same,inhibition,"[18]; single agent, at 5 µM",35%
